# From PubChem BioAssay (Tox21)
# “And” between values parts separate entries of the source, which are not always exact repeats. Equal entries are not always repeated. Values without a mark were called inactive. A call without a number means that no potency is given here. More than one record can exist for a structure, and the calls need not agree. The source made the active and inactive calls. Unless noted, calls come from the whole dose curve; as a rule, active = well fitted curve in the direction sought with a large enough effect in the repeat runs; inconclusive = weak or mixed curves; inactive = no such curve, though single readings can be large; an effect the other way counts as inactive or inconclusive.
# Columns and labels:
# [1] = qHTS assay for small molecule agonists of the p53 signaling pathway (AID 651631; calls by dose curve; note: nearly all actives have a fitted effect of over 15% in size; note: potency is the fitted concentration of half-maximal effect)
# Method in brief: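 HCT-116 cells carrying a beta-lactamase reporter under p53 response elements were dosed with compound for 16 h at 37 °C. LiveBLAzer B/G FRET substrate was then added for 2 h at room temperature, and fluorescence intensity was read to detect pathway agonism.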
# [2] = qHTS assay for small molecules that induce genotoxicity in human embryonic kidney cells expressing luciferase-tagged ATAD5 (AID 651632); note: nearly all actives have a fitted effect of over 15% in size; note: potency is the fitted concentration of half-maximal effect
# Method in brief: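 Cells were seeded at 2,000 per well, dosed with compound, and incubated 16 hr at 37C in 5% CO2. Luciferase activity was then quantified after a 30 min room-temperature incubation with Amplite.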
# [3] = qHTS assay for small molecule agonists of the p53 signaling pathway - cell viability (AID 651633; calls by dose curve; note: nearly all actives have a fitted effect of over 30% in size; note: potency is the fitted concentration of half-maximal effect)
# Method in brief: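 Viability counter-read: CellTiter-Glo luminescence (30 min, room temperature) in the same p53RE-bla plates. These plates had been exposed to compounds for 16 h at 37 C.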
# [4] = qHTS assay for small molecule disruptors of the mitochondrial membrane potential - cell viability (AID 720634; calls by dose curve;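 note: human HepG2 liver cancer cells; nearly all actives have a fitted effect of over 20% in size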)
# Method in brief: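 Cytotoxicity was measured by ATP quantitation in HepG2 wells that had first been treated with compound for 1 hr and stained with m-MPI dye; CellTiter-Glo incubation was 30 min at room temperature.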
# [5] = qHTS assay to test for compound auto fluorescence at 590 nm (red) in HepG2 cells (AID 720674)
# Method in brief: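 Red autofluorescence (Ex/Em 540/590 nm, Rose Bengal sodium equivalents) was measured in HepG2 cells, 2,000 per well in MEM plus 10% FBS, plated overnight at 37 C. Readings were taken 1 hr after adding 23 nL compound or DMSO, at 37 C and 5% CO2.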
# [6] = qHTS assay to test for compound auto fluorescence at 535 nm (green) in HepG2 cells (AID 720675)
# [7] = qHTS assay to test for compound auto fluorescence at 460 nm (blue) in HEK293 cells (AID 720678)
# Method in brief: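 Intrinsic compound fluorescence is recorded in live HEK293 cultures after overnight incubation at 37C, 5% CO2, using excitation 405 nm and emission 460 nm. Values are referenced to triamterene.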
# [8] = qHTS assay to test for compound auto fluorescence at 590 nm (red) in HEK293 cells (AID 720679)
# Method in brief: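 Red autofluorescence, HEK293 cells: 2,000 cells/well; attach 4-5 hr 37C; add 23 nL cpd or DMSO; incubate o/n 37C 5% CO2; read Ex540/Em590; Rose Bengal sodium reference.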
# [9] = qHTS assay to test for compound auto fluorescence at 535 nm (green) in HEK293 cells (AID 720680)
# [10] = qHTS assay to test for compound auto fluorescence at 460 nm (blue) in HEK293 cell free culture (AID 720681)
# Method in brief: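 Blue fluorescence (Ex 405/Em 460 nm, triamterene-equivalent) was read immediately after pin transfer of compound or DMSO into medium (DMEM, 10% FBS) without cells.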
# [11] = qHTS assay to test for compound auto fluorescence at 535 nm (green) in HEK293 cell free culture (AID 720682)
# Method in brief: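 Green-label autofluorescence (485 nm excitation, 535 nm emission) measured on compound added to cell-free culture medium (DMEM, 10% FBS). Output is expressed relative to fluorescein.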
# [12] = qHTS assay to test for compound auto fluorescence at 590 nm (red) in HEK293 cell free culture (AID 720683)
# Method in brief: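 Red-channel autofluorescence of compounds in culture medium (DMEM, 10% FBS), no cells, measured at 540/590 nm. Rose Bengal sodium is the reference fluorophore for equivalence.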
# [13] = qHTS assay to test for compound auto fluorescence at 590 nm (red) in HepG2 cell free culture (AID 720684)
# Method in brief: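 No cells present: MEM + 10% FBS only. Compound pinned in, red label read (540/590 nm). Activity = fluorescence equivalent to Rose Bengal sodium.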
# [14] = qHTS assay to test for compound auto fluorescence at 460 nm (blue) in HepG2 cell free culture (AID 720685)
# Method in brief: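 Cell-free plates of MEM plus 10% FBS received 23 nL compound or DMSO vehicle; blue-channel (405/460 nm) intensity scored against triamterene as reference fluorophore.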
# [15] = qHTS assay to test for compound auto fluorescence at 535 nm (green) in HepG2 cell free culture (AID 720686)
# [16] = qHTS assay to test for compound auto fluorescence at 460 nm (blue) in HepG2 cells (AID 720687)
# Method in brief: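 Blue-channel autofluorescence (Ex/Em 405/460 nm, triamterene-equivalent) was measured after 1 hr compound exposure at 37 C, 5% CO2. Cells were HepG2, plated overnight at 37 C in MEM plus 10% FBS.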
# [17] = molecular target: Glucocorticoid receptor (Homo sapiens) (UniProt P04150); assay: qHTS assay to identify small molecule antagonists of the glucocorticoid receptor (GR) signaling pathway (AID 720692; active = well fitted inhibition curve with a large enough effect in the signal ratio in the repeat runs, not every such curve was filed as active; inconclusive = weak or mixed curves, or effect the other way; inactive = no such curve, though single readings can be large or run the other way; the % refers to the signal ratio)
# Method in brief: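 Antagonism was scored as loss of dexamethasone-driven (5 nM final) reporter signal in HeLa cells bearing a glucocorticoid response element–beta-lactamase construct, after 18 h compound exposure at 37 C and 2 h FRET substrate loading.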
# [18] = qHTS assay for small molecules that induce genotoxicity in human embryonic kidney cells expressing luciferase-tagged ATAD5 - cell viability (AID 651634; calls by dose curve; note: potency is the fitted concentration of half-maximal effect; nearly all actives have a fitted effect of over 25% in size)
# Method in brief: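 Cells (HEK293T, luciferase-tagged ATAD5) are seeded at 2,000 per well, dosed with compound or DMSO vehicle, and incubated 15.5 hr at 37C and 5% CO2. CellTiter-Fluor is added for 30 min before fluorescence is measured.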
# [19] = qHTS assay for small molecule disruptors of the mitochondrial membrane potential (AID 720635); note: potency is the fitted concentration of half-maximal effect
# Method in brief: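 Mitochondrial membrane potential tracked with Mito-MPS dye, red aggregates (ex 540/em 590 nm) against green monomers (ex 490/em 535 nm). Compound treatment 1 hr at 37C, dye 30 min in HepG2.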
# [20] = molecular target: Glucocorticoid receptor (Homo sapiens) (UniProt P04150); assay: qHTS assay to identify small molecule agonists of the glucocorticoid receptor (GR) signaling pathway (AID 720691; active = well fitted activation curve with a large enough effect in the signal ratio in the repeat runs, not every such curve was filed as active; inconclusive = weak or mixed curves, or effect the other way; inactive = no such curve, though single readings can be large or run the other way; the % refers to the signal ratio); conditions: GR-bla HeLa, beta-lactamase reporter ratio, 18 h
# Method in brief: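 Steps: seed GR-bla HeLa cells, incubate 4 h at 37 C/5% CO2; pin-transfer DMSO-dissolved compounds; incubate 18 h at 37 C; add LiveBLAzer B/G FRET substrate; after 2 h at room temperature, measure fluorescence.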
# [21] = activation: at 62.4 µM (top of the series)
# Glucocorticoid receptor (Homo sapiens), sequence (P04150 whole entry, looked up): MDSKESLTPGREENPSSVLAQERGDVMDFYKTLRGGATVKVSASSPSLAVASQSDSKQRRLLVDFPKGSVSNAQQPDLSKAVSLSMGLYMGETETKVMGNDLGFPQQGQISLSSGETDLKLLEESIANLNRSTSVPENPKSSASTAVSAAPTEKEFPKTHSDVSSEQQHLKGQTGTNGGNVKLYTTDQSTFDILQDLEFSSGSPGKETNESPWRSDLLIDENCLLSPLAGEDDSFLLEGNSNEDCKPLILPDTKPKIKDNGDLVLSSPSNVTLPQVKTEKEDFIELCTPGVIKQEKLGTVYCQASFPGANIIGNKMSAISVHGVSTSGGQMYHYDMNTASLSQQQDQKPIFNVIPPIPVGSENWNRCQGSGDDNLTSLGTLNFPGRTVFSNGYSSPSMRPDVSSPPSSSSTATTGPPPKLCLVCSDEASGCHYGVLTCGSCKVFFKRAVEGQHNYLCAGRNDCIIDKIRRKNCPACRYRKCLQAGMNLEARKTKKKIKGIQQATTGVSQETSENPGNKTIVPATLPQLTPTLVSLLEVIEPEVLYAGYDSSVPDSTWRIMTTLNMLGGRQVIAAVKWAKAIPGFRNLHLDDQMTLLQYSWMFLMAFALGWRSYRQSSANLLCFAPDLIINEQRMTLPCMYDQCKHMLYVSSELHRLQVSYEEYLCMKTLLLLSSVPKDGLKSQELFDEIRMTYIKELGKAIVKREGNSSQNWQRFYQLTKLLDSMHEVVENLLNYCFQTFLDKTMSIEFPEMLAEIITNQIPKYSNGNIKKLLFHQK
compound,measurement,setting,value
CCOC(=O)/C=C(C)/C=C/C=C(C)/C=C/c1c(C)cc(OC)c(C)c1C,Potency,[1],21.1 µM (active)
same,Potency,[2],inactive
same,Potency,[3],inactive
same,Potency,[4],inactive
same,Potency,[5],inactive
same,Potency,[6],inactive
same,Potency,[7],inactive
same,Potency,[8],inactive
same,outcome,[9],inactive
same,Potency,[10],inactive
same,outcome,[11],inactive
same,Potency,[12],inactive
same,Potency,[13],inactive
same,Potency,[14],inactive
same,Potency,[15],inactive
same,Potency,[16],inactive
same,Potency,[17],inactive
N=C1N=C(N)c2ccccc21,Potency,[1],24.3 µM (active)
same,Potency,[2],21.7 µM (active)
same,Potency,[3],21.7 µM (active)
same,Potency,[4],inactive
same,Potency,[5],inactive
same,Potency,[6],inactive
same,Potency,[7],inactive
same,Potency,[8],inactive
same,outcome,[9],inactive
same,Potency,[10],inactive
same,outcome,[11],inactive
same,Potency,[12],inactive
same,Potency,[13],inactive
same,Potency,[14],inactive
same,Potency,[15],inactive
same,Potency,[16],inactive
CN1CCN(CCC(=O)N2c3ccccc3Sc3ccc(C(F)(F)F)cc32)CC1,Potency,[1],inactive
same,Potency,[2],inactive
same,Potency,[3],inactive
same,Potency,[4],inactive
same,Potency,[5],inactive
same,Potency,[6],inactive
same,Potency,[7],inactive
same,Potency,[8],inactive
same,outcome,[9],inactive
same,Potency,[10],inactive
same,outcome,[11],inactive
same,Potency,[12],inactive
same,Potency,[13],inactive
same,Potency,[15],inactive
same,Potency,[16],inactive
O=C(Nc1cccc(C(F)(F)F)c1)c1cc(Br)cc(Br)c1O,Potency,[1],5.31 µM (active) and 1.72 µM (active)
same,Potency,[2],inactive
same,Potency,[3],473 nM (active) and 686 nM (active)
same,Potency,[18],13.3 µM (active)
same,Potency,[19],335 nM (active) and 109 nM (active)
same,Potency,[5],inactive
same,Potency,[6],inactive
same,Potency,[7],inactive
same,outcome,[9],inactive
same,Potency,[10],inactive
same,outcome,[11],inactive
same,Potency,[12],inactive
same,Potency,[13],inactive
same,Potency,[14],inactive
same,Potency,[15],inactive
same,Potency,[16],inactive
same,activation,[20]; [21],9.27% [inconclusive] (active)
same,activation,[20]; at 62.4 µM (top of the series),10.1%
O=C(O)c1cc(O)c2c(c1)C(=O)c1cccc(O)c1C2=O,Potency,[1],19.9 µM (active)
same,Potency,[2],inactive
same,Potency,[3],inactive
same,Potency,[4],inactive
same,Potency,[19],2.51 µM (active)
same,Potency,[5],inactive
same,Potency,[6],inactive
same,Potency,[7],inactive
same,Potency,[8],inactive
same,outcome,[9],inactive
same,Potency,[10],inactive
same,outcome,[11],inactive
same,Potency,[12],inactive
same,Potency,[13],inactive
same,Potency,[14],inactive
same,Potency,[16],inactive
same,Potency,[20]; [21],inactive
same,Potency,[17],inactive
CNC(=O)c1ccccc1,Potency,[1],inactive
same,Potency,[2],inactive
same,Potency,[3],inactive
same,Potency,[4],inactive
same,Potency,[19],inactive
same,Potency,[5],inactive
same,Potency,[6],inactive
same,Potency,[7],inactive
same,Potency,[8],inactive
same,outcome,[9],inactive
same,Potency,[10],inactive
same,outcome,[11],inactive
same,Potency,[12],inactive
same,Potency,[13],inactive
same,Potency,[14],inactive
same,Potency,[15],inactive
same,Potency,[16],inactive
same,Potency,[20]; [21],inactive
